# From PubChem BioAssay
# Hits are enriched below; roughly 7.9% of the tested compounds scored in any of these assays.
# MCF10A rerep = inducers of DNA re-replication in MCF 10A breast cells; MCF 10A DNA re-replication, Hoechst nuclear intensity, 48 h; Potency, µM (top dose mostly 46.1 µM), for the others: at the top dose activity, positive = re-replication, hits mostly activators; hit rate 2.9% among 350,000; also: % of control where 0% means no effect; nearly all actives have a fitted effect of over 50% in size
# KB-3-1 tox = KB-3-1 parental cell cytotoxicity. KB-3-1 viability, CellTiter-Glo ATP luminescence, 72 h. AID 1347075. hit rate 1.4% among 400,000. Potency, µM (doses to about 46.1 µM), actives largely listed as cytotoxic; also: % is scaled to controls: 0 for no effect and ±100 for the full control effect; nearly all actives have a fitted effect of over 60% in size
#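 Cells are dispensed, compounds pinned in, plates held at 37 °C for 72 h, then CellTiter-Glo is added and luminescence read after 10 minutes. Cell line: parental KB-3-1 in phenol-red-free DMEM, 10% FBS.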
# SW480 rerep = inducers of DNA re-replication in SW480 colon cancer cells | SW480 DNA re-replication, Hoechst DNA content imaging, 48 h | Potency, µM (doses to about 46.1 µM), without a hit: at the top dose re-replication activation, usual class: activators | hit rate 1.8% among 340,000 | AID 624297; also: % of control where 0% means no effect; nearly all actives have a fitted effect of over 55% in size
#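 Per well, 250 cells were exposed to pinned compound for 48 hr. Nuclear DNA was visualised with Hoechst (40 min, 37 C) and total object intensity recorded by fluorescence scanning.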
# KB-V1 cytotox = kills drug-selected multidrug resistant KB-V1 cells | KB-V1 MDR cells viability, CellTiter-Glo, 72 h | Potency, µM (titrated, usually from 46.1 µM), hits mostly cytotoxic | hit rate 3.4% among 400,000 | AID 1347076; also: % is scaled to controls: 0 for no effect and ±100 for the full control effect; nearly all actives have a fitted effect of over 60% in size
#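 Readout: CellTiter-Glo luminescence, 10 min after addition. Cells: KB-V1 MDR subline, 72 h at 37 degrees C with compound. Analysis: corrected, normalized data fitted to concentration-effect curves.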
# HT1080 IDH1KD tx = toxicity to HT-1080 IDH1 knockdown cells (counter line). HT-1080 IDH1 knockdown viability, ATP luminescence, 48 h. Potency, µM (highest dose often 46.1 µM), without a hit: top-dose activity, negative = toxicity, most hits filed as cytotoxic. hit rate 2% among 360,000. AID 686971;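 also: 0% = DMSO wells and -100% = cell-free medium wells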
#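 Knockdown cells (IDH1KD HT-1080) received compounds 2 h after plating at 750 cells/well and were kept 48 h at 37 °C in 5% FBS RPMI. A CellTiter-Glo luminescence read gave % activity for curve fitting.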
# HT1080NT lethal = kills 2HG-producing HT-1080-NT fibrosarcoma cells | HT-1080-NT fibrosarcoma viability, CellTiter-Glo ATP luminescence, 48 h | hit rate 1.6% among 360,000 | Potency, µM (top dose mostly 46.1 µM), for inactives: at the highest dose activity, negative = less viability, actives largely listed as cytotoxic | AID 686970;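 also: NT is the 2HG producing partner of a matched IDH1 knockdown line; 0% = DMSO-treated cells and -100% = media-only wells without cells; nearly all actives have a fitted effect of over 55% in size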
#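 Fibrosarcoma NT cells, 750 per well in 5% FBS RPMI, were exposed to compound for 48 hours. Viability: CellTiter-Glo luminescence.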
# * = called active by the depositor; i = inactive; ? = inconclusive; nt = no result shown; [ ] = remark or other dose. Calls follow the shape of the dose curve; as a rule, active = well fitted curve in the direction sought with a large enough effect; inconclusive = small, poorly fitted or top-dose-only effect, or another doubt; inactive = no such curve, though single readings can be large; an effect the other way counts as inactive or inconclusive. Potency is read from the fitted curve at half-maximal effect.
SMILES,MCF10A rerep,KB-3-1 tox,SW480 rerep,KB-V1 cytotox,HT1080 IDH1KD tx,HT1080NT lethal
O=C(OC1CCCCC1)c1ccc(NC(=O)c2ccco2)cc1,15µM*,i,11%,i,?,-30%
N#CCC(=O)Nc1ncc(Cc2ccccc2Cl)s1,15µM*,i,?,i,-30%,-7%
O=C(CCc1ccccc1)OCCN1CCOCC1,1%,i,-14%,i,18%,17%
COC(=O)c1cc(NC(=O)CN(c2cccc(OC)c2)S(=O)(=O)c2ccccc2)ccc1Cl,19%,16µM*,2%,1.5µM*,-14%,-6%
O=C1C=CC2(O[C@H](c3ccccc3)[C@@H](c3ccccc3)O2)[C@H](Sc2ccccc2O)C1,?,3.3µM*,?,?,3.3µM*,4.6µM*
CN1CCN(NC(=O)c2cc(-c3cccc(Cl)c3)nc3ccccc23)CC1,1%,i,6%,i,?,16µM*
COc1ccc2[nH]c3c(=O)n(/N=C/[C@H]4C(C)C=C(C)CC4C)c(=O)[nH]c3c2c1 (stereo partly specified),12µM*,?,18µM*,i,?,?
COc1ccc(COc2cc(-c3cccc(OC)c3)nc3ccc(NC(C)=O)cc23)cc1,0%,i,?,i,-6%,-20%
CCNC(=S)N1CCN(C(=O)C(Cc2ccccc2)NC(C)=O)CC1 (stereo unspecified),0.65µM*,i,5%,i,1%,4%
Cc1ccc(/C=C2\SC(=O)N(CCNC(=O)C3CSC4(C)CCC(=O)N34)C2=O)cc1 (stereo unspecified),15%,?,-3%,i,6%,5%
Cn1c(-c2cccc(F)c2)nc2c1c(=O)[nH]c(=O)n2Cc1ccccc1,2%,i,-24%,i,?,?
COc1cccc(CN2C(=O)[C@H]3Cc4c([nH]c5ccccc45)C(C)(C)N3C2=O)c1,?,i,0%,16µM*,nt,nt
O=C(CS(=O)Cc1ccco1)NCC=CCOc1cc(CN2CCCCC2)ccn1 (stereo unspecified),1%,nt,2%,nt,nt,nt
CCOc1ccc(C(=O)Nc2nnc(C3=COCCO3)o2)cc1,11%,0.0012µM*,1%,?,-12%,-1%
CCc1nc(N2CCN(Cc3ccc4c(c3)OCO4)CC2)c2oc3ccccc3c2n1,9.2µM*,20µM*,?,10µM*,?,?
COc1ccccc1-c1c(C)[nH]n2c(=O)c(Cc3ccccc3)c(C)nc12,-2%,i,-5%,i,2%,1%
Cc1ccccc1-c1nc(S(=O)(=O)c2ccc(Cl)cc2)c(NCCN2CCOCC2)o1,21µM*,i,?,i,?,-3%
CCOC(=O)CSc1nc2c(sc3ccccc32)c(=O)n1CCO,nt,i,nt,i,nt,nt
COc1ccc(/C=C2\SC(=O)N(CCNC(=O)C3CCN(S(=O)(=O)c4cccs4)CC3)C2=O)cc1,-7%,i,-15%,15µM*,1%,3%
O=C1Cc2cc(S(=O)(=O)N3CCN(c4ccc(C(F)(F)F)cc4)CC3)ccc2N1,nt,i,nt,i,nt,nt
CN1CCn2cnc(C(=O)N[C@@H](Cc3ccccc3)C(=O)OC(C)(C)C)c2C1=O,nt,i,nt,i,3%,11%
CCN1CCN(Cc2c(O)ccc3oc(C)c(C(=O)Nc4cccc(Cl)c4C)c23)CC1,nt,i,nt,i,nt,nt
COc1ccc(NS(=O)(=O)c2cccc(C(=O)NCc3ccco3)c2)cc1,11%,i,-1%,?,-15%,1%
COc1ccc(OC)c(/C=C2\Oc3cc(OCC(=O)N4CCC(C(=O)O)CC4)ccc3C2=O)c1,4%,i,-2%,i,1%,0%
CCC(=O)N1CCN(c2ccc(NC(=O)c3cc4ccccc4o3)cc2Cl)CC1,?,?,-1%,9.2µM*,16µM*,?
SMILES,MCF10A rerep,KB-3-1 tox,SW480 rerep,KB-V1 cytotox,HT1080 IDH1KD tx,HT1080NT lethal
CCC(NC(=O)Nc1nnc(C(F)(F)F)s1)(C(F)(F)F)C(F)(F)F,?,10µM*,?,4.1µM*,3.7µM*,3.3µM*
CCCCNCc1ccc(OCc2ccc(Cl)nc2)c(OC)c1,?,i,-1%,i,3%,-16%
CCOC(=O)CNC(=O)C1(/C=C/c2ccccc2)CC(=O)N1c1ccc(OC)cc1 (stereo unspecified),4%,i,-9%,i,9%,5%
Nc1nc(CN2CCN(Cc3ccccc3)CC2)nc(Nc2ccccc2)n1,2%,?,4%,21µM*,?,?
CCCc1cc(-c2n[nH]c(C)c2-c2ccc(C(=O)OCC)o2)c(O)cc1O,0%,i,1%,i,?,?
Cc1ccc(S(=O)(=O)N2c3ccccc3OCC2c2ccccc2)cc1 (stereo unspecified),16µM*,?,?,?,?,?
Cc1ccc(NC(=O)C(C)OC(=O)CCN=C2NS(=O)(=O)c3ccccc32)cc1 (stereo unspecified),1%,i,2%,i,0%,1%
CCc1ccc(NC(=O)CSc2ccc3nnc(CCNS(=O)(=O)c4ccc(OC)cc4)n3n2)cc1,nt,i,nt,i,nt,nt
Cc1cc(-c2nn(-c3ccccc3F)cc2CN2CCN(c3ccncc3)CC2)c(C)s1,?,i,?,i,?,21µM*
O=C(CN1C(=O)C2CC=CCC2C1=O)OCC(=O)c1ccc(Cl)c([N+](=O)[O-])c1 (stereo unspecified),23µM*,i,?,?,2%,1%
COc1cc(/C=C/C(=O)Nc2nc3ccc(S(=O)(=O)N(C)C)cc3s2)cc(OC)c1OC,?,?,10µM*,i,6.5µM*,?
CCN(CC)S(=O)(=O)c1cccc(-c2nnc(SCCOc3ccccc3)o2)c1,9%,?,-2%,16µM*,-8%,?
CCOC(=O)c1cc2c(=O)n3ccccc3nc2n(CC2CCCO2)c1=NC(=O)c1ccc(F)cc1 (stereo unspecified),nt,i,nt,i,nt,nt
CC(C)(C)NC(=O)CCSc1nc(-c2ccc3c(c2)OCO3)cc(C(F)(F)F)n1,nt,i,nt,?,nt,nt
CCCC1S/C(=N/N=C/c2ccc(OC)cc2)N(Cc2ccc(OC)cc2)C1=O (stereo unspecified),11%,i,-1%,16µM*,-2%,-4%
Cc1ccc(-c2nn(-c3ccccc3)cc2C(=O)N2CCN(c3ccccn3)CC2)cc1,-1%[9.22 µM],?,?,?,?,?
